Assay results: PubChem BioAssay AID1159580 (chemical genetic matrix, 2015)
Values joined by “and” are separate entries in the source; they are usually repeats but may differ in a detail not shown here. Equal entries are not always repeated. Screen size: about 5,500 compounds; about 2,000 (36%) were called active. Inconclusive results (about 18%) are left out. No stated cut-off is given here; in the data, active means normalized growth mostly below about 0.91 (no sharp cut-off); inconclusive means no clear call, values can overlap the other calls; inactive means mostly above about 0.92. The list shows a part of the results.

Experiment: chemical genetic growth profiling, strain panel (AID 1159580);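 further: tested at 20 µM; growth read once vehicle control cultures reached saturation at 30 °C; 1 = growth at the plate median or of vehicle wells; lower values mean less growth of the strain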
Conditions: S. cerevisiae deletion strains, growth OD

Measured: normalized growth

CC(C)NNC(=O)c1ccncc1
inactive: locus YAL013W, strain DEP1, hits give low values 1.01 | locus YAL021C, strain ccr4, hits give low values 1.02 | locus YAL026C, strain drs2, hits give low values 1.03 | locus YAL030W, strain snc1, hits give low values 0.997 | locus YAL040C, strain CLN3, hits give low values 0.985 | locus YBL061C, strain skt5, hits give low values 1.01 | locus YBR009C, strain hhf1, hits give low values 1.01 | locus YBR021W, strain FUR4, hits give low values 1 | locus YBR023C, strain chs3, hits give low values 1.01 | locus YBR171W, strain sec66, hits give low values 1.01 | locus YBR229C, strain ROT2, hits give low values 1 | locus YBR231C, strain swc5, hits give low values 1.03 | locus YBR279W, strain paf1, hits give low values 1.01 | locus YCL011C, strain gbp2, hits give low values 1.02 | locus YCL016C, strain dcc1, hits give low values 1.01 | locus YCL029C, strain bik1, hits give low values 1.02 | locus YCL061C, strain MRC1 (second series), hits give low values 0.986 | locus YCL069W, strain vba3, hits give low values 1.02 | locus YCR088W, strain abp1, hits give low values 1.02 | locus YDL005C, strain med2, hits give low values 1 | locus YDL035C, strain GPR1, hits give low values 1.01 | locus YDL040C, strain nat1, hits give low values 1 | locus YDL074C, strain BRE1, hits give low values 1.02 | locus YDL101C, strain DUN1, hits give low values 1 | locus YDL134C, strain PPH21, hits give low values 1.01 | locus YDL185W, strain tfp1, hits give low values 1.01 | locus YDL192W, strain arf1, hits give low values 1.02 | locus YDR001C, strain nth1, hits give low values 1 | locus YDR069C, strain doa4, hits give low values 1 | locus YDR101C, strain arx1, hits give low values 1.01 | locus YDR137W, strain rgp1, hits give low values 1.01 | locus YDR150W, strain NUM1, hits give low values 0.994 and 0.996 | locus YDR159W, strain sac3, hits give low values 0.978 | locus YDR162C, strain NBP2, hits give low values 1.01 | locus YDR195W, strain ref2 0.961 | locus YDR297W, strain sur2, hits give low values 1 | locus YDR318W, strain mcm21, hits give low values 1.02 | locus YDR334W, strain swr1, hits give low values 1.03 | locus YDR335W, strain msn5, hits give low values 1.01 | locus YDR363W, strain ESC2, hits give low values 1.02 | locus YDR388W, hits give low values 1.01 | locus YDR392W, strain spt3, hits give low values 1.03 | locus YDR502C, strain sam2, hits give low values 1.01 | locus YEL003W, strain gim4, hits give low values 1 | locus YEL037C, strain rad23, hits give low values 1.02 | locus YEL061C, strain CIN8 (second series), hits give low values 1.01 | locus YEL061C, strain CIN8, hits give low values 1 | locus YER002W, strain NOP16, hits give low values 1.01 | locus YER015W, strain faa2, hits give low values 1.02 | locus YER016W, strain bim1, hits give low values 1.01 | locus YER110C, hits give low values 1.02 | locus YER111C, strain swi4, hits give low values 0.999 | locus YER155C, strain BEM2 (second series), hits give low values 1.04 | locus YER155C, strain BEM2, hits give low values 1 | locus YER167W, strain BCK2, hits give low values 1.01 | locus YFR010W, strain ubp6, hits give low values 1.02 | locus YGL078C, strain dbp3, hits give low values 1.02 | locus YGL086W, strain mad1, hits give low values 1.01 | locus YGL167C, strain pmr1, hits give low values 0.996 | locus YGL173C, strain kem1, hits give low values 1.03 | locus YGL227W, strain vid30, hits give low values 0.998 | locus YGL240W, strain doc1, hits give low values 1.01 | locus YGL248W, strain PDE1, hits give low values 0.996 | locus YGL253W, strain hxk2, hits give low values 1.03 | locus YGR078C, strain PAC10, hits give low values 1.01 | locus YGR135W, strain pre9, hits give low values 1.01 | locus YGR229C, strain SMI1, hits give low values 1 and 0.992 | locus YGR252W, strain gcn5, hits give low values 1.05 | locus YHR013C, strain ard1, hits give low values 1.02 | locus YHR027C, strain rpn1, hits give low values 1.01 | locus YHR030C, strain SLT2, hits give low values 1 | locus YHR079C, strain IRE1 (second series), hits give low values 1.02 | locus YHR094C, strain hxt1, hits give low values 1.01 | locus YHR129C, strain ARP1, hits give low values 1 | locus YHR142W, strain chs7, hits give low values 1.03 | locus YHR200W, strain rpn10, hits give low values 1.02 | locus YIL066C, strain RNR3, hits give low values 1.02 | locus YIL073C, strain SPO22, hits give low values 1.04 | locus YIL125W, strain kgd1, hits give low values 1.01 | locus YIR030C, strain dcg1, hits give low values 1.02 | locus YJL092W, strain hpr5, hits give low values 1.01 | locus YJL095W, strain BCK1 (second series), hits give low values 1.02 | locus YJL095W, strain BCK1, hits give low values 1.02 | locus YJL115W, strain asf1, hits give low values 0.988 | locus YJL129C, strain trk1, hits give low values 0.998 | locus YJL134W, strain LCB3, hits give low values 1.01 | locus YJL154C, strain vps35, hits give low values 1.01 | locus YJL164C, strain tpk1, hits give low values 1.01 | locus YJL166W, strain qcr8, hits give low values 1.01 | locus YJL168C, strain set2, hits give low values 1.02 | locus YJL187C, strain SWE1 (second series), hits give low values 1.01 | locus YJL187C, strain SWE1, hits give low values 1.01
